The values that follow come from PubChem BioAssay (NCI).

Several values for one entry are separate records, joined by “and”; a condition that tells them apart may be missing. Equal values may be shown once. About 83,000 compounds went through this panel and 20% of them were active in at least one assay; those are over-represented in the sample as a whole.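 48-hour exposure, single concentration, 96-well plates; percent growth endpoint where 0 means no net growth. Active: below 10.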 Unmarked numbers belong to inactive results. Activity calls are given as the source filed them.

Common to all, as to assay: NCI-60 one-dose screen, 48 h (100 = growth as untreated, 0 = no growth, -100 = all killed)
One test deals with HCT-15 colon. The settings on record: 10 µM unless noted.
The next test has as its system HT29 colon. The following applies: 10 µM unless noted.
The subject of another test is SNB-75 CNS. The settings on record: 10 µM unless noted.
The subject of the next test is SNB-19 CNS. The following applies: 10 µM unless noted.
The next test relates to U251 CNS. The following applies: 10 µM unless noted.
The next test relates to PC-3 prostate. The settings on record: 10 µM unless noted.
The test system of a further test is SK-MEL-5 melanoma. The following applies: 10 µM unless noted.
In the next test the test system is UACC-62 melanoma.
In another test the test system is LOX IMVI melanoma. The settings on record: 10 µM unless noted.
The next test relates to SK-MEL-28 melanoma. The following applies: 10 µM unless noted.
The next test has as its system SK-MEL-2 melanoma. The following applies: 10 µM unless noted.
The test system of the next test is EKVX NSCLC. The settings on record: 10 µM unless noted.
Another test concerns SN12C renal. The following applies: 10 µM unless noted.
In a further test the test system is UO-31 renal. The following applies: 10 µM unless noted.
In the next test the test system is TK-10 renal.
In the next test the test system is ACHN renal. The following applies: 10 µM unless noted.
A further test relates to CAKI-1 renal. The settings on record: 10 µM unless noted.
The next test has as its system A498 renal. The following applies: 10 µM unless noted.
The subject of another test is CCRF-CEM leukemia. The following applies: 10 µM unless noted.
The next test concerns MOLT-4 leukemia. The following applies: 10 µM unless noted.

`COc1cc(C=O)ccc1Oc1ccc([N+](=O)[O-])cc1[N+](=O)[O-]`: the growth in the test on HCT-15 colon is 108%; with HT29 colon it was 108%; in the test with SNB-75 CNS, 93.1%; with SNB-19 CNS it was 90.3%; in the test with U251 CNS it was 93.2%; with PC-3 prostate, 94.4%. Further, the growth with SK-MEL-5 melanoma was 98.6%; in the test on UACC-62 melanoma (10 µM unless noted) it was 82.3%; in the test with LOX IMVI melanoma, 82%; with SK-MEL-28 melanoma it was 107%; with SK-MEL-2 melanoma it was 96.9%; in the test on EKVX NSCLC it was 105%. The growth with SN12C renal is 99.8%; with UO-31 renal, 83.3%; with TK-10 renal (10 µM unless noted) it was 106%; in the test with ACHN renal it was 106%; in the test on CAKI-1 renal, 107%; with A498 renal, 95.2%. Besides, the growth in the test with CCRF-CEM leukemia is 82.9%; in the test on MOLT-4 leukemia, 100%.

`c1ccc(Cc2cccc[n+]2C(c2ccccc2)c2ccccc2)cc1`: the growth is 93.1% in the test on HCT-15 colon; 31.8% with HT29 colon; 50.8% in the test with SNB-75 CNS; 58.1% with SNB-19 CNS; 42.5% in the test with U251 CNS; 35.8% in the test on PC-3 prostate. The growth was 14.5% in the test with SK-MEL-5 melanoma; 37.7% in the test with UACC-62 melanoma (10 µM unless noted); 58.2% in the test with LOX IMVI melanoma; 41.6% in the test on SK-MEL-28 melanoma; 11.6% in the test with SK-MEL-2 melanoma; 30% with EKVX NSCLC. The growth in the test with SN12C renal is 71.5%; in the test with UO-31 renal, 82.7%; with TK-10 renal (10 µM unless noted) it was 62.9%; in the test on ACHN renal, 94.7%; with CAKI-1 renal, 94.4%; in the test with A498 renal it was 90.1%. The growth is 48.6% with CCRF-CEM leukemia and 59.3% with MOLT-4 leukemia.

Consider `S=c1nc(CS)[nH]c2ccccc12`, for which the growth in the test with HCT-15 colon was 93.2%; in the test on HT29 colon it was 101%; in the test on SNB-75 CNS it was 86.7%; in the test with SNB-19 CNS, 92.5%; in the test with U251 CNS it was 96.7%; in the test with PC-3 prostate it was 93.9%. The growth in the test on SK-MEL-5 melanoma is 95.7%; in the test with UACC-62 melanoma (10 µM unless noted), 90.6%; with LOX IMVI melanoma it was 91%; with SK-MEL-28 melanoma it was 105%; in the test with SK-MEL-2 melanoma it was 101%; with EKVX NSCLC, 84%. Moreover, the growth in the test with SN12C renal is 95.4%; with UO-31 renal, 71.8%; in the test with TK-10 renal (10 µM unless noted), 161%; in the test on ACHN renal, 93.5%; in the test with CAKI-1 renal, 77.1%; with A498 renal, 53.2%. Also, the growth with CCRF-CEM leukemia and in the test with MOLT-4 leukemia was 102% in each case.

Turning to `CC(C)(C)CC(N)=O`, the growth is 94.9% with HCT-15 colon; 102% in the test on HT29 colon; 96.4% in the test on SNB-75 CNS; 101% with SNB-19 CNS; 95.1% with U251 CNS; 97.9% in the test on PC-3 prostate. Further, the growth in the test on SK-MEL-5 melanoma was 94.1%; in the test on UACC-62 melanoma (10 µM), 103%; in the test on UACC-62 melanoma (100 µM), 79.5% and 18.4%; with LOX IMVI melanoma it was 98.1%; in the test with SK-MEL-28 melanoma, 102%; in the test with SK-MEL-2 melanoma, 102%. The growth in the test on SN12C renal is 102%; in the test on UO-31 renal, 104%; in the test on TK-10 renal (10 µM), 100%; with TK-10 renal (100 µM), 105% and 103%; in the test with ACHN renal, 96.9%; in the test with CAKI-1 renal it was 94.4%. Further, the growth in the test with A498 renal is 90.7%; in the test on CCRF-CEM leukemia, 102%; in the test with MOLT-4 leukemia it was 108%.

Regarding `O=C(NCCCN1CCCCC1)c1ccc(-c2nc3ccc4[nH]ncc4c3c3c2CCCC3)cc1`, the growth in the test with HCT-15 colon is 58.4%; with HT29 colon, 50.7%; in the test on SNB-75 CNS, 17.6%; with SNB-19 CNS it was 78.2%; in the test with U251 CNS, 66.7%; in the test on PC-3 prostate, 29%. Besides, the growth is 76.2% with SK-MEL-5 melanoma; 62.6% with UACC-62 melanoma (10 µM unless noted); 48.3% in the test on LOX IMVI melanoma; 72.2% in the test on SK-MEL-28 melanoma; 81.4% in the test with SK-MEL-2 melanoma; 67.4% in the test with EKVX NSCLC. The growth with SN12C renal was 50.4%; in the test with UO-31 renal, 54.4%; in the test with TK-10 renal (10 µM unless noted), 43.7%; in the test on ACHN renal it was 27.4%; in the test with CAKI-1 renal, 10.9%; in the test on A498 renal it was -10% (active). Also, the growth in the test with CCRF-CEM leukemia was 21.6%; in the test with MOLT-4 leukemia it was 18.4%.

As for `COc1ccc2c(c1)c(-c1nc(-c3c[nH]c4c(Cl)nccc34)cs1)cn2C`, the growth is 64.3% in the test with HCT-15 colon; 84% with HT29 colon; 82.9% in the test with SNB-75 CNS; 105% with SNB-19 CNS; 86.5% in the test with U251 CNS; 72.6% in the test on PC-3 prostate. Moreover, the growth in the test with SK-MEL-5 melanoma is 45.4%; with UACC-62 melanoma (10 µM unless noted), 87.8%; with LOX IMVI melanoma, 80%; with SK-MEL-28 melanoma, 105%; with SK-MEL-2 melanoma, 108%; with EKVX NSCLC it was 34.8%. Besides, the growth in the test with SN12C renal was 95.9%; with UO-31 renal, 90.8%; with TK-10 renal (10 µM unless noted), 35.7%; with ACHN renal, 85.4%; with CAKI-1 renal, 98.7%; with A498 renal, 94.7%. The growth is 93.7% in the test with CCRF-CEM leukemia and 85% in the test with MOLT-4 leukemia.
